In publication PMC7862700, “An all-to-all approach to the identification of sequence-specific readers for epigenetic DNA modifications on cytosine”:

Columns and labels:
Assay in all cases: DAPPL (digital affinity profiling via proximity ligation, sequencing); 10 mM Tris-HCl pH 7.5, 50 mM NaCl, 1 mM DTT, 4% glycerol, room temperature, 30 min; GST-TFs on glutathione beads, 16-mer random dsDNA library, 0.1% formaldehyde crosslink after washing; high values mean tight binding
[1] = target: T1, FLI1 (Homo sapiens, UniProt Q01543 1-452); settings: protein: recombinant; tags: N-terminal GST; dsDNA, one strand shown
T1 sequence: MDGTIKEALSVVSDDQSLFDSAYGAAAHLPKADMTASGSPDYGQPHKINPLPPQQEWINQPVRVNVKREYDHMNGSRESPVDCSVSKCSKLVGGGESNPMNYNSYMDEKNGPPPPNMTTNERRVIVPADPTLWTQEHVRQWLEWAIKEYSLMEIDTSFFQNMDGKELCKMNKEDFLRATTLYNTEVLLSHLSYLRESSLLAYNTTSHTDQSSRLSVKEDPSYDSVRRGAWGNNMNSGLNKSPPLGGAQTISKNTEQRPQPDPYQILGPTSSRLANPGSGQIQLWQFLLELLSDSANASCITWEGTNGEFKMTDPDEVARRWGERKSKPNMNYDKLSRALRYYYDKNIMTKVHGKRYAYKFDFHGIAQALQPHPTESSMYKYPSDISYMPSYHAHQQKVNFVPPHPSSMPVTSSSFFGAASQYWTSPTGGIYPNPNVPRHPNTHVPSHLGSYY
Summary of the method: (§1)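 Human transcription factors were made in yeast as GST fusions, captured on glutathione beads and barcoded with DNA. With a tag-only sample included, the pool was incubated with 200 nmole of a random double-stranded 16-mer DNA library in Tris/NaCl/DTT/glycerol buffer at room temperature for 30 min, then crosslinked with 0.1% formaldehyde after washing, ligated by proximity, amplified and sequenced. For binding signal, each hexamer's read frequency for a factor is divided by its frequency for the tag-only sample.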

[2] = target: T2, ELK1 (Homo sapiens, UniProt P19419 1-428); settings: protein: recombinant; tags: N-terminal GST; dsDNA, one strand shown
T2 sequence: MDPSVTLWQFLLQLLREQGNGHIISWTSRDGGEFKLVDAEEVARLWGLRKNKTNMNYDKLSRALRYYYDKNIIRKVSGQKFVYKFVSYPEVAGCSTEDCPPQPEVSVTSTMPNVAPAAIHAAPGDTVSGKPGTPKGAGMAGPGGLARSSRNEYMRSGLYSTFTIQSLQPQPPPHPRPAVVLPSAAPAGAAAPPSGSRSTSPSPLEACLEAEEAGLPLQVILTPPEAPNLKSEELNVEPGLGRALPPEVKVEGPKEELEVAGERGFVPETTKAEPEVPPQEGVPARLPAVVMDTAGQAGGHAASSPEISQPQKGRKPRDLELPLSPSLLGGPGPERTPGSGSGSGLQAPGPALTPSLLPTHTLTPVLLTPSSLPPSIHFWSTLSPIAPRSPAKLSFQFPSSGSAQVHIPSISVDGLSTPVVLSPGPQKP
Summary of the method: as §1

[3] = target: T3, GABPA (Homo sapiens, UniProt Q06546 1-454); settings: protein: recombinant; tags: N-terminal GST; dsDNA, one strand shown
T3 sequence: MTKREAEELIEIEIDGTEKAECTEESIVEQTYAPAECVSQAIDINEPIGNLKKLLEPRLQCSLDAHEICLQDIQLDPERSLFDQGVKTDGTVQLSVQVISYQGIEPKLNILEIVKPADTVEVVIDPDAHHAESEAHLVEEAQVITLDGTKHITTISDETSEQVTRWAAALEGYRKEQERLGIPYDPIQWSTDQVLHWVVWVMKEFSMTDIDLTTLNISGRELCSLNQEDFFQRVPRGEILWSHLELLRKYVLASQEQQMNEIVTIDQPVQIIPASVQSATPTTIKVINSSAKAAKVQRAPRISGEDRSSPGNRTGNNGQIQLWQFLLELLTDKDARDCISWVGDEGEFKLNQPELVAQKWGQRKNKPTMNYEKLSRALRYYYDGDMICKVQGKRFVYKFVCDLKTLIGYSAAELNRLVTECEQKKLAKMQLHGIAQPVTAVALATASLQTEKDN
Summary of the method: as §1

[4] = target: T4, ERG (Homo sapiens, UniProt P11308 1-479); settings: protein: recombinant; tags: N-terminal GST; dsDNA, one strand shown
T4 sequence: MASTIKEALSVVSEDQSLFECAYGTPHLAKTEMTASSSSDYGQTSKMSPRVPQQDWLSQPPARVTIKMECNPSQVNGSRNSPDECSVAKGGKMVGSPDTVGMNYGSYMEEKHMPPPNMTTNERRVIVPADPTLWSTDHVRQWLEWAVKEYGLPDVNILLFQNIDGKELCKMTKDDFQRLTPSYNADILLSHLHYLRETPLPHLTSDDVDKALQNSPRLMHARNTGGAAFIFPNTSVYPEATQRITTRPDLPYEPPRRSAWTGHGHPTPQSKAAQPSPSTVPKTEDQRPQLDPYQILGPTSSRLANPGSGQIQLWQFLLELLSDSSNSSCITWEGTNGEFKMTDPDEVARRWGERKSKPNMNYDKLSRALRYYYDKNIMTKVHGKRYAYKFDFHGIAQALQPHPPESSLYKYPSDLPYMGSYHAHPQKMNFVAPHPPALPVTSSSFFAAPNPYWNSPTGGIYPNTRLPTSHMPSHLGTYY
Summary of the method: as §1

[5] = target: ELF1 (Homo sapiens, UniProt P32519 1-619); settings: protein: recombinant; tags: N-terminal GST; dsDNA, one strand shown
Chain of ELF1 (P32519 whole entry): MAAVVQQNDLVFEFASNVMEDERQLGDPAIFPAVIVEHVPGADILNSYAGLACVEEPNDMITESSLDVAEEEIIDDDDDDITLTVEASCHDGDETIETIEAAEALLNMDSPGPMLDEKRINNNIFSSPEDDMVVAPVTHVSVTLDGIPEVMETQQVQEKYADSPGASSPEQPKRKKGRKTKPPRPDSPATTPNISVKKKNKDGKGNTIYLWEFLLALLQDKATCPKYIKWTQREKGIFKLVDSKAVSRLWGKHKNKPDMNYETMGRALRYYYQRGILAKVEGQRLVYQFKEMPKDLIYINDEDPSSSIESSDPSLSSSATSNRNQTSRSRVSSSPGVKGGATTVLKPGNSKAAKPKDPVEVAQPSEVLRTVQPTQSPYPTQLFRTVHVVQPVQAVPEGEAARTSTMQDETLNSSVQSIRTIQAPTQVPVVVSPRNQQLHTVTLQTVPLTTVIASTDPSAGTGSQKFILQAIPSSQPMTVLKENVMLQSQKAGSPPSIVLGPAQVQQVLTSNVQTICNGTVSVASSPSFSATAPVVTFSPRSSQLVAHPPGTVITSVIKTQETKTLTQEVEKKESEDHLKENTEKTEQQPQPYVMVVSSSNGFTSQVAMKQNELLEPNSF
Summary of the method: as §1

[6] = target: T5, EHF (Homo sapiens, UniProt Q9NZC4 1-300); settings: protein: recombinant; tags: N-terminal GST; dsDNA, one strand shown
T5 sequence: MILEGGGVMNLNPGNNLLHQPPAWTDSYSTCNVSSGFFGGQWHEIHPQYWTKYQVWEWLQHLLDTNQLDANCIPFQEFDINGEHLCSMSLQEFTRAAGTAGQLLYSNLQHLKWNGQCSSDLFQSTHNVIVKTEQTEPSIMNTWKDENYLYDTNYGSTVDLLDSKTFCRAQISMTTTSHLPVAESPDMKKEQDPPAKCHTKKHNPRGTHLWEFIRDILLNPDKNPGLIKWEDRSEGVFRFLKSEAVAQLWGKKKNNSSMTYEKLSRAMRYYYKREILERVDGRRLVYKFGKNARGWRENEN
Summary of the method: as §1

[7] = target: SPI1 (Homo sapiens, UniProt P17947 1-270); settings: protein: recombinant; tags: N-terminal GST; dsDNA, one strand shown
Summary of the method: as §1

[8] = target: SPIB (Homo sapiens, UniProt Q01892 1-262); settings: protein: recombinant; tags: N-terminal GST; dsDNA, one strand shown
Chain of SPIB (Q01892 whole entry): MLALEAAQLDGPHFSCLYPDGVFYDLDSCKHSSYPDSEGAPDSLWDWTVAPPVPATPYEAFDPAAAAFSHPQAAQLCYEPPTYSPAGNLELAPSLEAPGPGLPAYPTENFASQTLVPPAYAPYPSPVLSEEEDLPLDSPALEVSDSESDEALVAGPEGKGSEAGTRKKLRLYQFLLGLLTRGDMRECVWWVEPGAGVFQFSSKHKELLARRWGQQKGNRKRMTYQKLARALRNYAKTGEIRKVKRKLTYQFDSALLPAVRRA
Summary of the method: as §1

[9] = target: T6, ELK3 (Homo sapiens, UniProt P41970 1-407); settings: protein: recombinant; tags: N-terminal GST; dsDNA, one strand shown
T6 sequence: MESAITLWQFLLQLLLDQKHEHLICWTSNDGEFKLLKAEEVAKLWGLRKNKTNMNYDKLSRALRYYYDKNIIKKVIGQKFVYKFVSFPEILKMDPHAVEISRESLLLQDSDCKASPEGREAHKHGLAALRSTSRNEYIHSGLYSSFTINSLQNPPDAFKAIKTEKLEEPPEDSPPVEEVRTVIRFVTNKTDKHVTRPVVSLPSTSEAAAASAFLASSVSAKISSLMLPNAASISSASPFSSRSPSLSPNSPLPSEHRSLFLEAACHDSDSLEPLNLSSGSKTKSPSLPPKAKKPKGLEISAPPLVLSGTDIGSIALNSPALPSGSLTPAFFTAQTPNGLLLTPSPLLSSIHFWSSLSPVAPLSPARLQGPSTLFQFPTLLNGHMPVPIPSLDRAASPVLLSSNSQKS
Summary of the method: as §1

[10] = target: T7, FEV (Homo sapiens, UniProt Q99581 1-238); settings: protein: recombinant; tags: N-terminal GST; dsDNA, one strand shown
T7 sequence: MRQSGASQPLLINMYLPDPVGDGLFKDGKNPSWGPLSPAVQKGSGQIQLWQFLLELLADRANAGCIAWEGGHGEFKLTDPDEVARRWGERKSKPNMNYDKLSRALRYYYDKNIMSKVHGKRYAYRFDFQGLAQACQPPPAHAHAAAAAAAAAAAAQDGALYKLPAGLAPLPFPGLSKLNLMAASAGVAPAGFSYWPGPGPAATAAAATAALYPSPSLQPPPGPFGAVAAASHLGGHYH
Summary of the method: as §1

[11] = target: ETV5 (Homo sapiens, UniProt P41161 1-510); settings: protein: recombinant; tags: N-terminal GST; dsDNA, one strand shown
Chain of ETV5 (P41161 whole entry): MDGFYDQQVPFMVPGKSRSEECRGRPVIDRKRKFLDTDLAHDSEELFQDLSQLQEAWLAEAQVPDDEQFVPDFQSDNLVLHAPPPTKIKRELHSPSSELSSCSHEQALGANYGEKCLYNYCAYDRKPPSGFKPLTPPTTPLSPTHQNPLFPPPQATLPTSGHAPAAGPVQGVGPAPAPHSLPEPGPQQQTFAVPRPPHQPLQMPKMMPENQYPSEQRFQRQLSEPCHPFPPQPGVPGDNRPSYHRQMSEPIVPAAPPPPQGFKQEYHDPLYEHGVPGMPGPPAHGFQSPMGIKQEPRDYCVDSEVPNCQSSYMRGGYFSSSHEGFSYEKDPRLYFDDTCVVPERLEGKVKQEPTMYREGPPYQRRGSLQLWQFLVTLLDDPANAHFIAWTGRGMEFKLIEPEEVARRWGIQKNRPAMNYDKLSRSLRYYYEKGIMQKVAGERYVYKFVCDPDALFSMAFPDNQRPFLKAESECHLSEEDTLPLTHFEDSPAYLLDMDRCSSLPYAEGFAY
Summary of the method: as §1

[12] = target: HSF1 (Homo sapiens, UniProt Q00613 1-529); settings: protein: recombinant; tags: N-terminal GST; chain copies: 3; dsDNA, one strand shown
Chain of HSF1 (Q00613 whole entry): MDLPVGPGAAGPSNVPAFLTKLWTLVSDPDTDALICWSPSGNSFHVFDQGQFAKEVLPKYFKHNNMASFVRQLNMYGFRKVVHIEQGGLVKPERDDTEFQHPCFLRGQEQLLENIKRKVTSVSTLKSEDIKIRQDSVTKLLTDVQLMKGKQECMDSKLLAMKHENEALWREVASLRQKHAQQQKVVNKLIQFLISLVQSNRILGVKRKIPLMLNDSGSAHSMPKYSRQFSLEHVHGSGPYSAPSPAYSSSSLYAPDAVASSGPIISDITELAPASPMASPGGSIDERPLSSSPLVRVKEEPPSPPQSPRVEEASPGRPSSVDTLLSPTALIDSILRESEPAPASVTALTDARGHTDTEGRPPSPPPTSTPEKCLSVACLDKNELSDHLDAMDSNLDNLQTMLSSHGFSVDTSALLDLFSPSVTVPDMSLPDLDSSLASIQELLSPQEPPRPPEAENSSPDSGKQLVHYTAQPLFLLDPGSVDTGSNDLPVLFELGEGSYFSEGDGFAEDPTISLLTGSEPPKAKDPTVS
Summary of the method: as §1

[13] = target: T8, SPIC (Homo sapiens, UniProt Q8N5J4 1-248); settings: protein: recombinant; tags: N-terminal GST; dsDNA, one strand shown
T8 sequence: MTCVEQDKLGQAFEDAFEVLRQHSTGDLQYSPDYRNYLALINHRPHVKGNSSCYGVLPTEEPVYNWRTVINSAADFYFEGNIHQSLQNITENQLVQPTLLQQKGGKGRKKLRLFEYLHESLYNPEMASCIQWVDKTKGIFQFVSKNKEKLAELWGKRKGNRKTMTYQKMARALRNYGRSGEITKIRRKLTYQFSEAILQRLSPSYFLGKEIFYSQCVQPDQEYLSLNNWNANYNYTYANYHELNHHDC
Summary of the method: as §1

[14] = target: ELF4 (Homo sapiens, UniProt Q99607 1-663); settings: protein: recombinant; tags: N-terminal GST; dsDNA, one strand shown
Chain of ELF4 (Q99607 whole entry): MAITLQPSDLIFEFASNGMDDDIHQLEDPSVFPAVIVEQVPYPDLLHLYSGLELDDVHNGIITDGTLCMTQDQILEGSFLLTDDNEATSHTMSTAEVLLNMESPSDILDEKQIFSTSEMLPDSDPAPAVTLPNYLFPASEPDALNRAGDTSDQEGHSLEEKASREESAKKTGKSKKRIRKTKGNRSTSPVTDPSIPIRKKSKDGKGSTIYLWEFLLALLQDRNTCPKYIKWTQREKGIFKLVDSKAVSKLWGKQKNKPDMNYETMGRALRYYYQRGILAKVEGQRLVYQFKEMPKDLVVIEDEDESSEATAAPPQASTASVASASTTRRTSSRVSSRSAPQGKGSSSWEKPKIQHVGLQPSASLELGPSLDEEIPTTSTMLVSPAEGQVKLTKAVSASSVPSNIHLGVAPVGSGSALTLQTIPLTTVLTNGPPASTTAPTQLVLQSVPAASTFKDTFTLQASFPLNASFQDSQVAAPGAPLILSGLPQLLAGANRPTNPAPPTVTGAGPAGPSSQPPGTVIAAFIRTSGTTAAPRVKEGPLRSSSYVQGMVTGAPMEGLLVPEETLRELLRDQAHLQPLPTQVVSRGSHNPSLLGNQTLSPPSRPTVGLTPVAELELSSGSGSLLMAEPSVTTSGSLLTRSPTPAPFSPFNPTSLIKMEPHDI
Summary of the method: as §1

[15] = target: T9, ELK4 (Homo sapiens, UniProt P28324-2 1-405); settings: protein: recombinant; tags: N-terminal GST; dsDNA, one strand shown
T9 sequence: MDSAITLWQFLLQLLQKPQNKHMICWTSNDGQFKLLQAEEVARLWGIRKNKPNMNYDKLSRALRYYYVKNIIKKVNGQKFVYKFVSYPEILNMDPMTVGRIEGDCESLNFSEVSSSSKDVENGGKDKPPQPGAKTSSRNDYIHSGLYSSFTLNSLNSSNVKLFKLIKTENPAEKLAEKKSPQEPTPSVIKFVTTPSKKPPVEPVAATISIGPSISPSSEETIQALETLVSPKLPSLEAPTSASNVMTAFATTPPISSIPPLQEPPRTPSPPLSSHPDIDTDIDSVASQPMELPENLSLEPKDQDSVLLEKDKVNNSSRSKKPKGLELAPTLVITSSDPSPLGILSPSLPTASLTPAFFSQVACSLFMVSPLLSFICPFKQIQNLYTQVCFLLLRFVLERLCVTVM
Summary of the method: as §1

[16] = target: T10, ETV2 (Homo sapiens, UniProt O00321 1-342); settings: protein: recombinant; tags: N-terminal GST; dsDNA, one strand shown
T10 sequence: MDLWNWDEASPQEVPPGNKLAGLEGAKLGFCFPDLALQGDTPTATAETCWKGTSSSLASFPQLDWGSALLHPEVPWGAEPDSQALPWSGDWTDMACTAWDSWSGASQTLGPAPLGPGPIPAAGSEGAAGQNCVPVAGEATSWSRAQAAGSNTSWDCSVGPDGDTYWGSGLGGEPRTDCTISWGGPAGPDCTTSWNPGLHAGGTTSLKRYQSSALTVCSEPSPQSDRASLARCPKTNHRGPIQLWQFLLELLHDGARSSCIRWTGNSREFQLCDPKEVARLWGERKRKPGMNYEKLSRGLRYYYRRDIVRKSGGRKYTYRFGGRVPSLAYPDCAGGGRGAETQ
Summary of the method: as §1

[17] = target: T11, ELF3 (Homo sapiens, UniProt P78545 1-371); settings: protein: recombinant; tags: N-terminal GST; dsDNA, one strand shown
T11 sequence: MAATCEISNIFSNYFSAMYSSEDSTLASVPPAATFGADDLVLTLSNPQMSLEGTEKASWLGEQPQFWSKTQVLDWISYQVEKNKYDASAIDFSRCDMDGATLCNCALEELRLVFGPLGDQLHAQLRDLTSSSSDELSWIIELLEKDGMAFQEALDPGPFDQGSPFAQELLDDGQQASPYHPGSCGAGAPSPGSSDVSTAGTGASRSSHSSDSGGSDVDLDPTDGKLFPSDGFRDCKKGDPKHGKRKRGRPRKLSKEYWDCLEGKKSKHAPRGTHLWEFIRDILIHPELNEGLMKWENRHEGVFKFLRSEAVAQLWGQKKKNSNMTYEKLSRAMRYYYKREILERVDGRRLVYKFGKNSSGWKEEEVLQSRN
Summary of the method: as §1

[18] = target: CRX (Homo sapiens, UniProt O43186 1-299); settings: protein: recombinant; tags: N-terminal GST; dsDNA, one strand shown
Chain of CRX (O43186 whole entry): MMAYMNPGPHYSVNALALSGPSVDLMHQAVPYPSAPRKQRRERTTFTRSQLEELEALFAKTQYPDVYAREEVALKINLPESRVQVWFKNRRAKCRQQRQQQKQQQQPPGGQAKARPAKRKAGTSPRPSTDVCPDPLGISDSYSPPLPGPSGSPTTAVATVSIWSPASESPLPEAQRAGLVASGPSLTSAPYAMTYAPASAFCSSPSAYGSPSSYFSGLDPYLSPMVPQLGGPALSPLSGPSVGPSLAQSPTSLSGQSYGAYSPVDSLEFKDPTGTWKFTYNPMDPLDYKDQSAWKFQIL
Summary of the method: as §1

[19] = target: ETV1 (Homo sapiens, UniProt P50549 1-477); settings: protein: recombinant; tags: N-terminal GST; dsDNA, one strand shown
Chain of ETV1 (P50549 whole entry): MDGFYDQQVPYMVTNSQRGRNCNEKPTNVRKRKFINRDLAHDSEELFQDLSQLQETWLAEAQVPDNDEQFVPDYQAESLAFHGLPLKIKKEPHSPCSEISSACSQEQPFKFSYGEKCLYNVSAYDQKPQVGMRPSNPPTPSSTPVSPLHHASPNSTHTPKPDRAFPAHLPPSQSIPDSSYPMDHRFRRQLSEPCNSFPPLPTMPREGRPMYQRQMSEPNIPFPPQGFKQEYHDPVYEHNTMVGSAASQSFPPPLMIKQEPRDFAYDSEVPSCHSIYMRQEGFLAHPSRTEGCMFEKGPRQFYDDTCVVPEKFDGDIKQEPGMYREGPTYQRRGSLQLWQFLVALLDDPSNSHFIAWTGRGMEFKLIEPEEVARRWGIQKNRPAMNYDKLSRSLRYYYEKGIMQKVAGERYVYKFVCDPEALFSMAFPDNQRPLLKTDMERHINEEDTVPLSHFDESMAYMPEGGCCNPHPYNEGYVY
Summary of the method: as §1

TAGCAA
binding signal [1]: 1.15 fold enrichment (6-mer frequency, TF over GST control) | binding signal [2]: 1.21 fold enrichment (6-mer frequency, TF over GST control) | binding signal [3]: 1.21 fold enrichment (6-mer frequency, TF over GST control) | binding signal [4]: 1.17 fold enrichment (6-mer frequency, TF over GST control) | binding signal [5]: 1.23 fold enrichment (6-mer frequency, TF over GST control) | binding signal [6]: 1.23 fold enrichment (6-mer frequency, TF over GST control) | binding signal [7]: 1.21 fold enrichment (6-mer frequency, TF over GST control) | binding signal [8]: 1.34 fold enrichment (6-mer frequency, TF over GST control) | binding signal [9]: 1.24 fold enrichment (6-mer frequency, TF over GST control) | binding signal [10]: 1.17 fold enrichment (6-mer frequency, TF over GST control) | binding signal [11]: 1.33 fold enrichment (6-mer frequency, TF over GST control) | binding signal [12]: 1.59 fold enrichment (6-mer frequency, TF over GST control) | binding signal [13]: 1.14 fold enrichment (6-mer frequency, TF over GST control) | binding signal [14]: 1.34 fold enrichment (6-mer frequency, TF over GST control) | binding signal [15]: 1.38 fold enrichment (6-mer frequency, TF over GST control) | binding signal [16]: 1.36 fold enrichment (6-mer frequency, TF over GST control) | binding signal [17]: 1.36 fold enrichment (6-mer frequency, TF over GST control) | binding signal [18]: 1.46 fold enrichment (6-mer frequency, TF over GST control) | binding signal [19]: 1.23 fold enrichment (6-mer frequency, TF over GST control)
